Screening results deposited in PubChem by National Center for Advancing Translational Sciences (NCATS).
HepG2 viability = HepG2 cytotoxicity, counter-screen for TGF-b inhibitors; HepG2 CAGA-GFP viability, ATP luminescence, 18 h; Potency, µM (top dose mostly 46.1 µM), most hits filed as cytotoxic; hit rate 0.76% among 410,000; AID 588856
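CellTiter-Glo luminescence gave cytotoxicity after 18 hours at 37 degrees C. The cells were HepG2 CAGA-GFP in 1% FBS DMEM, stimulated with 500 pg/mL TGF-beta after compound addition. %Activity was normalised to no-cell wells (complete cell-killing) and DMSO (no toxicity), and curves were fitted and classified.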
TGFb inhibitor = blocks TGF-b signaling; HepG2 CAGA-GFP TGF-b/SMAD3 reporter, GFP fluorescence, 18 h; TGF-beta stimulated, 500 pg/mL final; Potency, µM (doses to about 46.1 µM), usual class: inhibitors; hit rate 1.2% among 410,000; also: nearly all actives have a fitted effect of over 65% in size
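GFP signal (ex488/em500-530) from TGF-beta-stimulated HEPG2 CAGA-GFP cells, 500 pg/mL final, 18 h at 37 degrees C in DMEM plus 1% FBS, normalized to unstimulated and DMSO-stimulated controls.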
S2 tox = cell viability loss in ATXN counter-screen. S2 cells (HEK-293 line with an ATXN2-luciferase reporter) viability, CellTiter-Fluor protease fluorescence, 24 h. Potency, µM (doses to about 56.7 µM), usual class: cytotoxic. hit rate 0.49% among 400,000. AID 651635; also: nearly all actives have a fitted effect of over 40% in size
ATXN2 expr inh = reduces ATXN2 reporter expression in HEK-293 cells | Potency, µM (series often up to 57 µM), usual class: inhibitors | hit rate 0.72% among 360,000 | HEK-293 ATXN2-luciferase reporter, luminescence, 24 h; also: nearly all actives have a fitted effect of over 55% in size
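qHTS (up to 57 uM final) was run with 24 h compound exposure of reporter cells at 37 °C. Each well was multiplexed: SteadyGlo luminescence measured ATXN2-luciferase expression after a fluorogenic Gly-Phe-AFC viability readout (25 uM final).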
HT1080 IDH1KD tx = kills HT-1080 cells with IDH1 knockdown. HT-1080 IDH1 knockdown viability, ATP luminescence, 48 h. Potency, µM (top dose mostly 46.1 µM), hits mostly cytotoxic. hit rate 2% among 360,000. AID 686971
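IDH1KD HT-1080 cells, 750/well, RPMI + 5% FBS; compound pinned after 2 h settling; 48 h, 37 °C; CellTiter-Glo luminescence; % activity normalised to DMSO and no-cell wells; curves fitted, classed by r2 and efficacy.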
HT1080NT lethal = kills 2HG-producing HT-1080-NT fibrosarcoma cells. hit rate 1.6% among 360,000. Potency, µM (top dose mostly 46.1 µM), usual class: cytotoxic. HT-1080-NT fibrosarcoma viability, CellTiter-Glo ATP luminescence, 48 h;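 also: NT is the 2HG producing partner of a matched IDH1 knockdown line; nearly all actives have a fitted effect of over 55% in size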
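Viability by CellTiter-Glo luminescence after 48 h compound exposure at 37C of HT-1080-NT cells (750/well, RPMI, 5% FBS). % activity scaled between DMSO wells and medium-only wells, then curve-fitted and categorized by curve class.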
Hits are given with their value; 0 = inactive; ? = inconclusive; - = no result shown; ! = a repeat was not active; [ ] = dose if it differs, or a comment. Sampled rows, rich in hits. Any-hit rate of the full collection: about 3.9%. Calls follow the shape of the dose curve; as a rule, active = well fitted curve in the direction sought with a large enough effect; inconclusive = small, poorly fitted or top-dose-only effect, or another doubt; inactive = no such curve, though single readings can be large; an effect the other way counts as inactive or inconclusive.

SMILES | HepG2 viability | TGFb inhibitor | S2 tox | ATXN2 expr inh | HT1080 IDH1KD tx | HT1080NT lethal
CC(C)Cc1nc2oc3c(Cl)ncnc3c2c2c1CCCC2 | 0 | 0 | ? | 32µM | 0 | 0
CCN(c1cc(C)cc(C)c1)S(=O)(=O)c1nnc(NC(=O)C2CCCCC2)s1 | 0 | 0 | - | - | - | -
CN(C)C(=S)N=Nc1[nH]c2ccccc2c1O | 0 | 2.8µM | - | - | 0 | 0
Cc1ccc(S(=O)c2snnc2C)cc1 (stereo not given) | 0 | 0 | 0 | 0 | 0 | 0
Fc1ccc(CNc2cc(-c3ccccc3)nc3nncn23)cc1 | 0 | 0 | 0 | 0 | - | -
Cn1nccc1C(=O)NC1CCCc2c1cnn2-c1ccc(C(C)(C)C)cc1 (stereo not given) | 0 | 0 | ? | 0 | 1.3µM | 1.3µM
CCCCCn1c(=O)[nH]c2cc(C(=O)N3CCN(c4cccc(C)c4)C(C)C3)ccc2c1=O (stereo not given) | 0 | ? | 0 | 0 | - | -
Cc1nnc(N/N=C/c2cccc(OCc3ccc(Cl)c(Cl)c3)c2)n1N | 0 | 22.4µM | ? | 0 | 0 | 0
Cc1cccc(CCNC(=O)c2sc3nc4n(c(=O)c3c2C)CCCC4)c1 | 0 | 0 | 0 | 0 | - | -
O=C(c1ccc2c(c1)CCN2S(=O)(=O)c1ccc(Cl)cc1)N1CCN(c2ccc(F)cc2)CC1 | 0 | ? | ? | 0 | - | -
O=C(CCCN1C(=O)S/C(=C\C=C\c2ccccc2)C1=O)Nc1ccc(O)cc1 | 0 | 0 | ? | 0 | 20.6µM | ?
CC(=O)n1cc(C=O)c2ccccc21 | 0 | 0 | - | - | - | -
Cc1cc(C)cc(NS(=O)(=O)c2ccc3[nH]cc(C(=O)NCc4ccco4)c(=O)c3c2)c1 | 0 | ? | ? | ? | 5.17µM | 2.59µM
Nc1nc(Nc2ccc(Cl)cc2)nc(NCc2ccco2)c1[N+](=O)[O-] | 0 | ? | 0 | 0 | 18.4µM | ?
CC1Cc2ccccc2N1c1ncnc2c1nnn2Cc1ccccc1Cl (stereo not given) | 0 | 0 | 0 | 0 | 0 | 0
COc1cc(SSc2cc(OC)cc([N+](=O)[O-])c2N)c(N)c([N+](=O)[O-])c1 | 0 | ? | 7.9µM | - | 0 | 0
CCOC(=O)c1cnc2c(ccc3ccccc32)c1Cl | 0 | 0 | 0 | 0 | 0 | 0
S=C1SCN(Cc2ccccn2)CN1Cc1ccco1 | 0 | ? | ? | ? | 16µM | ?
N#Cc1nc(Nc2cccc(Cl)c2)c2ncn(C3CCCC3)c2n1 | 0 | ? | 0 | 0 | - | -
COC(=O)c1ccc(CSc2c(C(C)C)cnc3c2c(=O)n(C)c(=O)n3C)cc1 | 0 | 0 | - | - | - | -
Cc1cc(CCCOc2c(C)cc(-c3noc(C(F)(F)F)n3)cc2C)on1 | - | - | 0 | 0 | - | -
Cc1ccc(C(C)C)c(OCc2nn(CC(=O)c3ccc(Cl)cc3)c3[n+]2CCCCC3)c1 | 0 | ? | ? | ? | 18µM | ?
CC(C)c1ccc(NC(=O)Nc2nc(C(N)C(C)C)cs2)cc1 (stereo not given) | 0 | ? | ? | ? | ? | 20.6µM
COC(=O)c1ccc(NC(=O)CC2C(=O)N(c3ccc(C)cc3)C(=O)N2Cc2ccc(OC)cc2)cc1 (stereo not given) | 0 | 0 | - | - | - | -
COCc1ccc(C(=O)N2CCOc3c(cc(-c4cc(C)c5cccc(OC)c5n4)cc3OC)C2)o1 | - | - | 0 | - | - | -
SMILES | HepG2 viability | TGFb inhibitor | S2 tox | ATXN2 expr inh | HT1080 IDH1KD tx | HT1080NT lethal
CCC(C)Sc1cc(C(F)(F)F)c(C(=O)Nc2ccc(Cl)cc2)cn1 (stereo not given) | 0 | ? | 0 | ? | 23µM | ?
Oc1ccccc1C1C=C(c2ccc3c(c2)OCO3)NC(c2cccc(Br)c2)N1 (stereo not given) | 0 | ? | - | - | - | -
COCCN(C)C(=O)c1cnn(-c2nccc(-c3cc(OC)ccc3OC)n2)c1C | - | - | 0 | - | - | -
O=C(O)C1=CC[C@@H](c2ccc(Cl)cc2)N(S(=O)(=O)c2ccc(Cl)cc2)[C@H]1c1ccc(Br)cc1 | 0 | 13µM | 0 | 0 | 0 | 0
C=C1C(=CC=C2CCC[C@]3(C)[C@@H]([C@H](C)CCCC(C)(C)O)CC[C@@H]23)C[C@@H](O)C[C@@H]1O | - | - | - | 0 | - | -
CCC1=Nc2cc(C(=O)NCC3CCCO3)ccc2Sc2ccc(Cl)cc21 (stereo not given) | 0 | ? | ? | 0 | 16µM | ?
